{
  "source": "the supplement of paper PMC8866396",
  "note": "± gives the standard deviation of the averaged measurements.",
  "data": [
    {"tested_on": "IL-6-GFP PC-9GR", "experiment": "cell viability (CCK-8 OD) relative to DMSO control (fraction of control); higher = more viable cells", "conditions": "compound concentration: 10 uM; treatment time: 48 h", "in_short": "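PC-9 and PC-9GR lung cancer cells expressing lentiviral IL-6-GFP were plated at 3000 cells/well in 96-well plates and treated for 48 h with each library compound at a final 10 μM. Viability was determined by CCK-8 absorbance as a ratio of each well's optical density to the vehicle control well.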", "values": [
      {"molecule": "COC(c1ccccc1)(c1ccccc1)C(Oc1nc(C)cc(C)n1)C(=O)O", "note": "(configuration not stated) [Ambrisentan]", "cell viability": "1.22 ± 0.077"},
      {"molecule": "O=C(OCC1OC(OC(=O)c2cc(O)c(O)c(OC(=O)c3cc(O)c(O)c(O)c3)c2)C(OC(=O)c2cc(O)c(O)c(OC(=O)c3cc(O)c(O)c(O)c3)c2)C(OC(=O)c2cc(O)c(O)c(OC(=O)c3cc(O)c(O)c(O)c3)c2)C1OC(=O)c1cc(O)c(O)c(OC(=O)c2cc(O)c(O)c(O)c2)c1)c1cc(O)c(O)c(OC(=O)c2cc(O)c(O)c(O)c2)c1", "note": "(configuration not stated) [Tannic acid]", "cell viability": "1.05 ± 0.11"},
      {"molecule": "CC(C(=O)O)c1ccc2c(c1)CC(=O)c1ccccc1S2", "note": "(configuration not stated) [Zaltoprofen]", "cell viability": "0.953 ± 0.054"},
      {"molecule": "CS(=O)(=O)CCNCc1ccc(-c2ccc3ncnc(Nc4ccc(OCc5cccc(F)c5)c(Cl)c4)c3c2)o1.Cc1ccc(S(=O)(=O)O)cc1.Cc1ccc(S(=O)(=O)O)cc1", "cell viability": "1.18 ± 0.056"},
      {"molecule": "C=CC(=O)Nc1cc(Nc2nccc(-c3cn(C)c4ccccc34)n2)c(OC)cc1N(C)CCN(C)C.CS(=O)(=O)O", "note": "[Osimertinib mesylate]", "cell viability": "0.206 ± 0.046"},
      {"molecule": "Nc1nnc(-c2cccc(Cl)c2Cl)c(N)n1", "note": "[Lamotrigine]", "cell viability": "1.12 ± 0.3"},
      {"molecule": "CCC1(O)CC2CN(CCc3c([nH]c4ccccc34)C(C(=O)OC)(c3cc4c(cc3OC)N(C)C3C(O)(C(=O)OC)C(OC(C)=O)C5(CC)C=CCN6CCC43C65)C2)C1.O=S(=O)(O)O", "note": "(configuration not stated) [Vinblastine sulfate]", "cell viability": "0.475 ± 0.069"}
    ]}
  ]
}
